# Shown are actives, neighbours in structure and some others; about 18% of the full set was active somewhere.
# GCN5L2 inh: qHTS Assay for Inhibitors of GCN5L2; Histone acetyltransferase KAT2A (Homo sapiens), Q92830; GCN5L2 HAT assay, ThioGlo1 CoA-SH fluorescence; Potency, µM (series often up to 58.9 µM), inactives show at the top dose activity change, negative = inhibition, usual class: inhibitors; 390,000 compounds, 0.21% hits; AID 504327, 2011
#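 GCN5L2 (20nM final) in 50mM HEPES, 0.1mM EDTA pH 7.5, 0.01% Tween-20 was preincubated 15 min at room temperature with compound, then given ThioGlo1 (50uM), H3(1-25) peptide (75uM) and acetyl-CoA (70uM); CoA-thiol fluorescence (Ex340/Em540) was read at 0 and 20 min.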
# TDP1 inh: qHTS Assay for Inhibitors of Tyrosyl-DNA Phosphodiesterase (TDP1). AID 485290, 2010. recombinant TDP1, AlphaScreen DNA substrate cleavage. 350,000 compounds, 0.28% hits. Potency, µM (highest dose often 130 µM), inactives show at the highest dose activity change, negative = inhibition, most hits filed as inhibitors. Tyrosyl-DNA phosphodiesterase 1 (Homo sapiens), Q9NUW8; note: nearly all actives have a fitted effect of over 40% in size
# Target sequence (Q9NUW8 whole entry, looked up): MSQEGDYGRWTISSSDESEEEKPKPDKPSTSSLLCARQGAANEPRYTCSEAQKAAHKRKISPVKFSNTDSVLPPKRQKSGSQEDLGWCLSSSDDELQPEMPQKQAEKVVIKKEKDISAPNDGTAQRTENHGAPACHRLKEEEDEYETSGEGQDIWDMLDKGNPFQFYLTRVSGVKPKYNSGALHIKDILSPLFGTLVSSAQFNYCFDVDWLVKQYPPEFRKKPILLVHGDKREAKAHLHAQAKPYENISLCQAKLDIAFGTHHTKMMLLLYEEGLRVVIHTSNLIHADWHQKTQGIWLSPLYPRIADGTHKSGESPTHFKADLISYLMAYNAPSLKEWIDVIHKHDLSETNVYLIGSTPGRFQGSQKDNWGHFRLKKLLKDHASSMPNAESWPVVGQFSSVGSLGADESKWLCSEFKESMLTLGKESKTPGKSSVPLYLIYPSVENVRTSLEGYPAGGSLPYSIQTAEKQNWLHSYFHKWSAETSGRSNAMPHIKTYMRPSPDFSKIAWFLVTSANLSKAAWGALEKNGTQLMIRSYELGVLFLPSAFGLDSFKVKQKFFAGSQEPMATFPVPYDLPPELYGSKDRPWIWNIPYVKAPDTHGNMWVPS
#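 Recombinant human Tdp1 (E. coli-expressed, 1 nM final) preincubated with compounds 15 min at room temperature, then 5'-biotin/3'-phosphotyrosine-FITC DNA substrate (15 nM final) added for 5 min. AlphaScreen beads (10 ug/ml final) added 10 min; cleavage lowers signal.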
# PLK1 PBD block: qHTS for Inhibitors of PLK1-PDB (polo-like kinase 1 - polo-box domain): Primary Screen | Plk1 PBD binding of FITC phosphopeptide, fluorescence polarization | AID 720504, 2013 | Potency, µM, inactives show max response, negative = inhibition, most hits filed as inhibitors | Serine/threonine-protein kinase PLK1 (Homo sapiens), P53350 | 360,000 compounds, 2.8% hits; note: series mostly up to about 57 µM; nearly all actives have a fitted effect of over 65% in size
# VDR inhibitor: Inhibitors of the vitamin D receptor (VDR): qHTS | Vitamin D3 receptor (Homo sapiens), P11473 | VDR-SRC2-3 peptide fluorescence polarization, 2 h | Potency, µM, without a hit: max response, negative = inhibition, most hits filed as inhibitors | 400,000 compounds, 0.93% hits | AID 504847, 2011
#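 Compounds are added to VDR with labelled SRC2-3 coactivator peptide and held 2 h at room temperature. Inhibition of the VDR–peptide interaction is then read as a change in fluorescence polarization.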
# TDP1 cell noCPT: qHTS for Inhibitors of human tyrosyl-DNA phosphodiesterase 1 (TDP1): qHTS in cells in absence of CPT | DT40 Tdp1-/- hTDP1 cells, no CPT, ATP luminescence, 48 h | Potency, µM (top dose mostly 46.2 µM), inactives show at the highest dose activity change, negative = growth inhibition, hits mostly inhibitors | 420,000 compounds, 15% hits; note: nearly all actives have a fitted effect of over 55% in size
#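 Cells were dispensed at 400 per well, compounds added by pin tool, plates incubated ≥48 hr at 37 °C, then CellTiter-Glo added for 30 min at room temperature before luminescence reading. Line: DT40 Tdp1-/- complemented with hTDP1; camptothecin omitted.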
# DT40 TDP1 CPT: qHTS for Inhibitors of human tyrosyl-DNA phosphodiesterase 1 (TDP1): qHTS in cells in presence of CPT; Potency, µM (top dose mostly 46.2 µM), without a hit: at the top dose activity change, negative = growth inhibition, hits mostly inhibitors; 420,000 compounds, 12% hits; chicken DT40 Tdp1-/-;hTDP1 cells + 20 nM CPT, ATP luminescence, 48 h; note: nearly all actives have a fitted effect of over 55% in size
#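 Chicken DT40 Tdp1-/- cells stably complemented with human TDP1 were seeded at 400 cells/well in medium containing 20 nM camptothecin, exposed to pin-transferred compounds, and grown at 37 °C for at least 48 hr. Viability was read as ATP luminescence.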
# Numbers without * were called inactive; ? = inconclusive; nt = not tested or not shown; [ ] = remark or other dose. Calls come from the whole dose curve; as a rule, active = well fitted curve in the direction sought with a large enough effect; inconclusive = small, poorly fitted or top-dose-only effect, or another doubt; inactive = no such curve, though single readings can be large; an effect the other way counts as inactive or inconclusive. % is set by controls: 0 for no effect and ±100 for the full control effect; potency is the fitted concentration of half-maximal effect.
SMILES,GCN5L2 inh,TDP1 inh,PLK1 PBD block,VDR inhibitor,TDP1 cell noCPT,DT40 TDP1 CPT
COc1ccc(/C(N)=N/OC(=O)N2CCOCC2)cc1,1%,5%,-8%,3%,21µM*,?
CCOc1cc(NC(=O)c2ccco2)c(OCC)cc1NC(=O)c1ccco1,1%,nt,-9%,30%,2.9µM*,-20%
CC(C)CCNC(=O)c1ccc2nc(CCc3ccccc3)oc2c1,-21%,5%,nt,7%,-19%,8%
Cc1ccc(C2=Nc3ccccc3N=C(c3ccc(F)cc3)C2)c(O)c1,1%,6%[12.3 µM],nt,4%,?,-21%
O=C(NCCc1cccc(Cl)c1)c1ccc(OC2CCN(Cc3ccccn3)CC2)cc1,-8%,nt,-18%,8%,16µM*,29µM*
C=CC(C)(C)c1c2c(c(O)c3c(=O)c4ccc(O)c(O)c4oc13)C=CC(C)(C)O2,nt,14%,nt,9%,-23%[9.04 µM],3%[9.04 µM]
O=C(CSc1nnc2c(n1)[nH]c1ccc(F)cc12)N1CCOCC1,-2%,6%,-3%,1%,2%,10%
O=C(Nc1ccc(F)c(Cl)c1)c1csc(COCCO)n1,nt,nt,-9%,nt,-24%,-26%
O=C(CSc1nnc(COc2ccccc2Cl)o1)NC(=O)NCc1ccco1,-10%,-3%,-19%,12%,?,?
CN1CCN(S(=O)(=O)c2cccc(S(=O)(=O)c3ccc(Cl)cc3)c2)CC1,nt,3%,-10%,8%,16µM*,?
Cc1onc(-c2ccccc2Cl)c1C(=O)Nc1ccccc1O,-2%,7%,-8%,1%,18µM*,?
CSc1ccc(CN2CCC(C)(Oc3ccccc3F)C2)cc1 (stereo not given),nt,nt,2%,nt,?,?
Fc1ccc(-c2csc(N3CCOCC3)n2)cc1,4%,5%,-15%,-16%,?,-13%
OC(COCCOc1ccc(Br)cc1)CN1CCN(Cc2ccccc2)CC1 (stereo not given),1%,5%,-28%,-12%,23µM*,?
CC1CCN(CC(=O)Nc2ccc(N3CCCCCC3)cc2)CC1,-4%,12%,6%,-10%,?,?
O=C(CCn1c(=O)[nH]c2ccsc2c1=O)N1CCN(c2ccc([N+](=O)[O-])cc2)CC1,-13%,4%,-8%,7%,?,16µM*
O=C(Cc1cccc(NC(=O)C2CCN(C(=O)C3CCC3)CC2)c1)Nc1cccc(C(=O)N2CCOCC2)c1,nt,nt,-6%,-9%,-4%,-7%
Cc1ccc(-n2c(SCC(N)=O)nnc2-c2ccco2)cc1,-15%,3%,5%,-8%,19%,-19%
C=CC[n+]1c(-c2ccc(OC)cc2)csc1NNC(=O)Nc1ccccc1,-2%,10%,-2%,-1%,5.2µM*,7.3µM*
CCC1CN(Cc2ccc(COC)o2)Cc2cc(OC)ccc2O1 (stereo not given),nt,nt,nt,nt,-7%,13%[9.04 µM]
COc1ccc(C(=O)c2ccc(Cl)c([N+](=O)[O-])c2)cc1,2%,0%,-6%,0%,0.73µM*,0.82µM*
O=C(OCC#CCSc1nnc(-c2cccc(F)c2)o1)c1ccc(F)cc1,nt,-8%,nt,nt,nt,nt
C#CCOCCOCCOCCNc1nc(N2CCN(C(=O)CCCCCCCCCCNC(=O)Cn3cc(CCCCCN)nn3)CC2)nc(N2CCN(C(=O)CCCCCCCCCCNC(=O)[C@H]([C@@H](C)CC)n3cc(CCCCCN)nn3)CC2)n1,-6%,6%,-7%,2%,?,23µM*
COC(=O)c1sc(-c2ccc(Cl)cc2)cc1N,-4%,0%,-2%,7%,-1%,1%
COc1ccc(NC(=O)CN(C)CC(=O)Nc2sc3c(c2C#N)CCC3)cc1,-25%,3%,-4%,-1%,-14%,-24%
SMILES,GCN5L2 inh,TDP1 inh,PLK1 PBD block,VDR inhibitor,TDP1 cell noCPT,DT40 TDP1 CPT
O=C(CCN1C(=O)/C(=C/C=C/c2ccccc2)SC1=S)Nc1nccs1,-1%,8%,-11%,11%,?,?
CC[C@]12c3[nH]c4cc(-c5ccco5)ccc4c3CCN1C(=O)[C@@H](CC(=O)NCc1cccc(C(F)(F)F)c1)C[C@@H]2C(=O)N1CCN(C(=O)c2ccco2)CC1,-14%,2%[56.1 µM],-1%,-20%,8.2µM*,8.2µM*
COc1ccc(C(CNC(=O)c2cccc(S(=O)(=O)Nc3ccccc3OC)c2)N2CCCCC2)cc1 (stereo not given),nt,nt,-7%,-8%,?,18µM*
COCCNC(=O)CSc1nc2nn(-c3ccccc3)c(=O)c-2c2n1CCCCC2,0%,5%,24µM*,2%,?,?
CCOC(=O)c1nnc2c(-c3ccc(Cl)cc3)c(C)nn2c1C,-2%,10%,nt,3%,?,?
O=C(NC(c1ccccc1)c1ccccc1)c1ccc(=O)[nH]n1,-5%,2%,24µM*,-17%,?,?
Cn1ncc2c(=O)[nH]nnc21,nt,nt,-1%,-22%,-2%,25%
O=C(C[n+]1cccc(C(=O)Nc2ccccc2)c1)c1ccc([N+](=O)[O-])cc1,?,0%[0.0935 µM],-7%,2%,?,?
O=C(CSc1ccccc1)Nc1nc2ccccc2[nH]1,-14%,3%,-3%,1%,21µM*,?
O=C(O)c1cc(-c2ccc3c(c2)OCO3)nc2ccc(Cl)cc12,-11%,6%,-21%,-16%,-2%,-3%
CCCC/C=C/[C@H](C)[C@@](C)(COC(=O)c1ccc(Br)cc1)Cc1ccccc1,nt,22%,nt,4%,nt,nt
O=C(CSc1ncc(-c2ccccc2)[nH]1)Nc1ccccc1,-9%,8%,0%,-8%,?,?
CNC(=O)c1ccc(-c2ccc(Cl)c(Cl)c2)s1,-11%,-2%,-16%,18%,?,6%
Cc1nc([N+](=O)[O-])c(Br)n1CC(=O)c1ccc(Cl)cc1,-10%,6%,?,?,7.3µM*,8.2µM*
CN(CC(=O)Nc1ccc(F)cc1)C(=O)CN1C(=O)NC(CCc2ccccc2)C1=O (stereo not given),nt,nt,4%,nt,26µM*,12µM*
